Data reported in PubChem BioAssay (NCI).
“And” between values parts separate entries of the source, which are not always exact repeats. Identical values can stand only once. About 83,000 compounds went through this panel and 20% of them were active in at least one assay; those are over-represented in the sample as a whole.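 How to read the values: 0–100, growth inhibition (40 = 60% inhibited); 0, no net growth; -100 to 0, cell death (-40 = 40% of starting cells died; -100 = all dead).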 A number with no mark means an inactive call. The source made the active and inactive calls. The calls were made as follows: active = growth percent below 10; inactive = the rest.

System: IGROV1 ovarian
Experiment: NCI-60 one-dose screen, 48 h (100 = growth as untreated, 0 = no growth, -100 = all killed)
Details: 100 µM

Structure (SMILES)	growth
CCN(Cc1ccccc1)c1ccc(/C=C2\COc3ccccc3C2=O)cc1	40.2%
CC(=O)/C=C/c1ccc(OCc2ccc(C(C)(C)C)cc2)cc1	81.6%
CC(=O)/C=C/c1ccc(N(CCO)Cc2ccc(C(C)(C)C)cc2)cc1	-65.9% (active)
O=C(/C=C/c1cccc(Oc2ccc(Cl)cc2)c1)c1ccccc1	-49.9% (active)
COc1ccc(C(=O)/C=C/c2ccc(OCc3cccc(C(F)(F)F)c3)c(OC)c2)cc1OC	5.18% (active)
CC(=O)/C=C/c1ccc(OCc2ccc(Cl)cc2)cc1	61.4%
COc1ccc(C(=O)/C=C/c2ccc(OCc3ccc(Cl)cc3)cc2)cc1OC	4.98% (active)
CC(=O)/C=C/c1ccc(N(C)Cc2ccc(C(C)(C)C)cc2)cc1	1.66% (active)

System: OVCAR-3 ovarian
Experiment: as above
Details: 10 µM

Structure (SMILES)	growth [%]
CCN(Cc1ccccc1)c1ccc(/C=C2\COc3ccccc3C2=O)cc1	108
CC(=O)/C=C/c1ccc(OCc2ccc(C(C)(C)C)cc2)cc1	94.6
CC(=O)/C=C/c1ccc(N(CCO)Cc2ccc(C(C)(C)C)cc2)cc1	84.4
O=C(/C=C/c1cccc(Oc2ccc(Cl)cc2)c1)c1ccccc1	93.3
COc1ccc(C(=O)/C=C/c2ccc(OCc3cccc(C(F)(F)F)c3)c(OC)c2)cc1OC	79.8
CC(=O)/C=C/c1ccc(OCc2ccc(Cl)cc2)cc1	102
COc1ccc(C(=O)/C=C/c2ccc(OCc3ccc(Cl)cc3)cc2)cc1OC	104
CC(=O)/C=C/c1ccc(N(C)Cc2ccc(C(C)(C)C)cc2)cc1	101

Same assay, conditions: 10 µM unless noted

Structure (SMILES)	growth
CCOC(=O)c1ccc(Nc2ncnc3c2cnn3-c2cccc(F)c2)cc1	112%
O=S(=O)(O)c1ccc(N=Nc2ccc(N=Nc3cccc4ccccc34)c(S(=O)(=O)O)c2)cc1	103%
CC[C@@H]1NC(=O)[C@H]([C@H](O)[C@H](C)C/C=C/c2ccc(CN3C(=O)C(C)=C(C)C3=O)cc2)N(C)C(=O)[C@H](C(C)C)N(C)C(=O)[C@H](CC(C)C)N(C)C(=O)[C@H](CC(C)C)N(C)C(=O)[C@@H](C)NC(=O)[C@H](C)NC(=O)[C@H](CC(C)C)N(C)C(=O)[C@H](C(C)C)NC(=O)[C@H](CC(C)C)N(C)C(=O)CN(C)C1=O	76.7%
COc1nc(=O)n(C2C=CC(=O)O2)cc1F (stereo not given)	33.8%
COc1ccc(-c2csc(NC(=O)CN3CCN(CCO)CC3)n2)cc1NS(=O)(=O)c1cccc2c(N(C)C)cccc12	79.5%
O=C1/C(=C/c2ccc(-c3cccc(C(F)(F)F)c3)o2)SC(=S)N1CCc1ccc(O)cc1	63.4%
BrC1=C(Br)C(Br)(Br)C(Br)=C1Br	104%
OCc1cc(CN2CCCCC2)c(O)c2ncccc12	45%
COc1ccc(C2=C(CN)C(O)NC(=NCC(=O)c3ccc4ccccc4c3)N2)cc1 (stereo not given)	99.9%
N#CSc1c[nH]c2ccc(/C=C/C(=O)/C=C(/C=C/c3ccc4[nH]cc(SC#N)c4c3)OB(F)F)cc12	-52.8% (active)
COc1ccc(Oc2nc(Nc3ccc(N4CCOCC4)cc3)ncc2NC(=O)c2cc(OC)cc(OC)c2)cc1	83.5%
COc1ccc2c(c1)oc1c(C)c3c(c(C)c12)C(=O)N(Nc1ccccc1)C3=O	105%
COc1ccc(/C=C2/C(=O)N=C3N2NC(c2ccccc2)=CN3c2ccccc2)cc1	111%
O=C1/C(=C/c2ccccc2[N+](=O)[O-])Cc2ccccc21	-23.8% (active) and -50.2% (active)
COc1ccc2c(c1)CCNC21C(=O)Nc2c(Br)cc(Br)cc21 (stereo not given)	101%
O=C(N/N=C/c1ccc(O)cc1O)c1cccc(Nc2ccnc(C(F)(F)F)c2)c1	32%
O=C(c1cccc(Br)c1)N1CCN(c2ccnc3cc(Cl)ccc23)CC1	86.9%
CCCCCC#CC1OC23CCCCC2C(C#N)(C(=N)O3)C1(C#N)C#N (stereo not given)	117%
COc1ccc(-c2c[nH]c(C(=O)O)c2-c2cc(OC)c(OC)c(OC)c2)cc1	-2.04% (active)
NC(N)=NC(N)=NCCCc1ccco1	102%
CN1Cn2c(ccc2C(F)(F)F)C(=O)CS1(=O)=O	112%
CCCc1cc(C(N)=S)ccn1	115%
C#CCn1cnc2cnc(Nc3cccc(NC(=O)CCl)c3)nc21	-44.9% [6.25 µM] (active)
CC1=C2[C@@H](CC1)[C@]1(C)O[C@@](C3CC3)(C[C@H]1OC(=O)CO)[C@H]2OC(=O)/C=C/c1ccccc1	95.2%
CCCn1nc(C(=O)N2CCCCC2)c2c1CCC(N1CCC(c3ccncc3)CC1)C2 (stereo not given)	106%
Cc1c(O)c(O)cc2c3c(oc12)CC(c1ccc2c(c1)OCO2)CC3=O (stereo not given)	86.4%
COc1ccc(Nc2nn3c(SCC(=O)c4ccc(C)cc4)nnc3s2)cc1	110%
N#Cc1c(-c2cccc(F)c2)cc(-c2cccnc2)[nH]c1=O	108%
O=[N+]([O-])c1ccc2[nH]c3nccc(NCc4cccc(Cl)c4)c3c2c1	49.8%
